The entries come from a sample that favours hits as a whole.
KDM5B inhibitor: inhibitors of human KDM5B histone demethylase | Q9UGL1 | KDM5B demethylase, FDH-coupled NADH fluorescence (FDH is formaldehyde dehydrogenase) | Potency, µM (highest dose often 57.7 µM), usual class: inhibitors | actives 2.6% (n = 220,000) | AID 1347165; active means well fitted inhibition curve with a large enough effect; further: 0% is about no effect; nearly all actives have a fitted effect of over 70% in size
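Measured: NADH fluorescence change, 30 min, RT. System: KDM5BΔAP 200 nM final, H3K4me3 peptide, α-KG, Fe(II), ascorbate, NAD⁺ plus FDH, pH 7.5 HEPES. Compounds: titrated, 10 min pre-incubation with enzyme.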
Numbers without * were called inactive; i = inactive. Potency means the concentration at half of the fitted maximal effect.

SMILES	KDM5B inhibitor
CCCCN1CCN(C(=O)c2cc(NC(=O)C3CCC3)cc3nc(C)ccc23)CC1	32µM*
CC1=C[C@@H](CNC(=O)COc2ccccc2)[C@H](C(C)C)C[C@H]1Cc1nnc(-c2cncn2C)o1	i
Cc1ccc(OCC(=O)Nc2ccc(N3CCN(S(C)(=O)=O)CC3)cc2)cc1Cl	i
CN1CCCCCCN(C(=O)c2nccc3ccccc23)[C@H]2CCC[C@H]2C1=O	i
Cc1ccc(C(=O)N2CCC(c3noc(C4CC4)n3)C2)cn1 (stereo not given)	i
COCCCNC(=O)N1CCCCCCNC(=O)[C@@H]2CCCC[C@@H]21	i
CCNC(=O)NC(=O)C(C)OC(=O)c1ccc2ccccc2n1 (stereo not given)	i
Cc1cccc(C(=O)NC2CCN(c3cc(-c4cccs4)[nH]n3)C2)c1 (stereo not given)	11µM*
Cc1ccc(-c2nc3cnccn3c2NCCC(=O)O)cc1	28µM*
CC(C)NC(=O)c1ccc(Cl)c(Cl)c1	i
COc1ccccc1OCCNC(=O)c1ccc(Cn2ccn3nc4c(c3c2=O)CCCC4)cc1	25µM*
NC(=O)CNC(=O)c1cc2n(n1)CC(c1ccc(Br)cc1)OC2 (stereo not given)	i
CN(C)[C@@H]1C[C@@H](CO)N(Cc2cc(=O)n3c4c(cccc24)CCC3)C1	22µM*
O=C(NC1CCN(c2cc(-c3cccs3)[nH]n2)CC1)c1ccccc1F	i
O=S(=O)(c1ccc(F)cc1)N1CCCN(c2nccc(C(F)(F)F)n2)CC1	i
O=C(N1CCN(c2ncccn2)CC1)C1(c2ccc(Cl)cc2)CCOCC1	i
O=C1CCCN1c1cccc(-c2csc(-c3ccccc3)n2)c1	i
COC(=O)C1=C(C)N=C2SC=C(CC(=O)N3CCOCC3)N2C1c1ccc([N+](=O)[O-])cc1 (stereo not given)	i
CC(C)CN(CC(C)C)C(=O)CC1C(=O)NCCN1Cc1cccs1 (stereo not given)	i
COc1ccc(C(=O)NC2CCN(c3ccc(C)cc3)C2=O)cc1F (stereo not given)	i
COc1ccc(-c2nc3c(c(=O)[nH]2)CCN(C(=O)Nc2ccccc2Cl)C3)cc1	i
O=C1CC2CCCC(C1)N2C(=O)c1cccc(Br)c1	i
O=C(C1CCCC1)N1CCN(c2nc3ncccc3o2)CC1	32µM*
Cc1ccc(C)c(N=Cc2ccc(N(C)C)cc2)c1	i
CN(C)c1nc2c(c(=O)[nH]1)CCN(Cc1ccc(Cl)cc1F)CC2	i
SMILES	KDM5B inhibitor
CC(C)(C)C(=O)N1CC[C@@H](CC(=O)O)[C@@H](CC2=NCCc3ccc(C(C)(C)C)cc32)C1	i
O=C1NCc2cc(-c3cc4c(ccn4Cc4ccncc4)c(N4CCOCC4)n3)ccc21	32µM*
C/C=C/C=C/C(=O)OCc1nc2c(c(=O)[nH]c(=O)n2CCCC)n1C	i
Cc1nc(-c2ccncc2)nc(NCCNc2ncccc2C(F)(F)F)c1Cl	i
O=C(NCc1ccc(F)cc1)c1cnc2n[nH]c(-c3ccccc3)c2n1	i
CCn1cc(-c2cc(C(=O)N3CCCCCC3)c3cccc(C)c3n2)cn1	32µM*
O=C(NCCc1cccnc1)c1ccc2ccccc2c1	i
O=C(NCc1cccnc1)c1ccc2c(c1)-c1ccccc1C2	i
COc1ccc(CCc2nc3nccc(-c4ccc(OC)cc4F)n3n2)cc1	22µM*
COc1cccc(/C=C/c2nc(C#N)c(NCCCn3ccnc3)o2)c1	i
Cc1ccc(C(=O)N2CCCC3(C2)Nc2cccnc2NC3=NCc2ccccc2)cn1 (stereo not given)	28µM*
Cc1cc(Cn2cc3c4c(cccc42)[C@H](CC(C)C)N[C@H](C(=O)NC2CCCC2)C3)no1	i
CCC1CCCCN1C(=O)Cn1nc(-c2ccc(C)cc2)c2ccccc2c1=O (stereo not given)	i
CC(C)(Oc1nn(Cc2cccc(Cl)c2)c2ccccc12)C(=O)NCCN1CCOCC1	i
C#CCNC(=O)c1nc(-c2cccc(C(F)(F)F)c2)c2ccccn12	i
COc1cccc(C(=O)N2CCC3(CC2)CN(c2ccncn2)CC3CO)c1C (stereo not given)	i
COCc1ccc2c(c1)c(OC(C)(C)C(=O)N1CCN(CCO)CC1)nn2Cc1ccccc1	i
COc1ccccc1CNC(=O)CCC[C@H]1NC[C@@H]2C[C@H]1CN(Cc1ccccc1)C2	4.5µM*
CC(C)(C)c1ncc(NC(=O)c2cc[n+]([O-])cc2)cn1	i
Cc1cc(Cl)ccc1S(=O)(=O)N1CCC(Oc2ccc(C(N)=O)cn2)CC1	i
CC(C)c1nnsc1CNCc1ccccc1OCCCCN1CCOCC1	i
O=C(NCCc1c[nH]c2ccccc12)c1ccc(Cl)c(Cl)c1	i
Cc1cccc(CNC(=O)c2c(C)noc2-c2ccc3c(c2)OCO3)c1	32µM*
CC(=O)Nc1cccc(-c2ncc3c(n2)OCCN(Cc2ccc(F)cc2F)C3=O)c1	32µM*
O=C(NCCc1ccc(Cl)cc1)c1cccc(Nc2ncc(-c3ccc(F)cc3)cn2)c1	i
SMILES	KDM5B inhibitor
CCN1CCN(C(=O)c2ccc3c(c2)N(Cc2cccc(F)c2)C(=O)c2ccccc2S3)CC1	i
CN(C)c1ccc(CN2CCCC3(CC(Cc4ccccc4)=NO3)C2)cc1 (stereo not given)	i
COc1cccc(CN2CCCC3(CCN(c4cc(C)nc(N)n4)C3)C2)c1OC (stereo not given)	i
CC(=O)c1ccc(NC(=O)C(C)SC2CCCC2)cc1 (stereo not given)	i
CCc1cc(C(=O)Nc2cc(Cl)ccc2Cl)no1	i
FC(F)(F)c1ccnc(N2CCC(OCc3cccnc3)CC2)n1	i
O=C(O)c1ccc(CN2CCC(CO)CC2)cc1	i
Cc1ccc(CNC(=O)C2CC2)cn1	i
COc1cccc(-c2cccc(C(=O)N3CCC4(CCCN(C)C4=O)C3)c2)c1 (stereo not given)	i
COCc1nc2nc(-c3ccccc3)c(-c3cccnc3)cc2n1C	i
O=C(CCC1CCCN(S(=O)(=O)c2ccccc2)C1)NCC1CC1 (stereo not given)	20µM*
COc1cccc(-c2cc3c(=O)n(CCNC(=O)c4cc(Cl)ccc4F)ccn3n2)c1	25µM*
O=C(OC1C=CC2COC1O2)c1ccccc1 (stereo not given)	i
CC(C)(C)c1ccc(C(=O)N2CCCC3(C2)NC(=O)N(Cc2ccccc2)C3=O)cc1 (stereo not given)	i
COc1ccc(CN[C@H]2C[C@@H](Cc3cc(CN(C)c4ccccc4)on3)C2(C)C)cc1	i
Cc1nc(N)nc(C)c1CC(=O)N1CCn2nc(C(O)CO)cc2C1 (stereo not given)	i

Source: PubChem BioAssay (National Center for Advancing Translational Sciences (NCATS))
